Screening results: PubChem, National Center for Advancing Translational Sciences (NCATS)
RECQ1 helicase: inhibitors of human RECQ1 DNA helicase; RECQ1 DNA unwinding, red fluorescence kinetic read; Potency, µM (titrated, usually from 57.3 µM), for the others: at the highest dose activity, negative = inhibition, usual class: inhibitors; actives 0.54% (n = 240,000);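 also: plate controls were vehicle for no effect and no enzyme for full effect; nearly all actives have a fitted effect of over 30% in size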
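50 nM RECQ1T1 preincubated 15 min with compound in Tris pH 8.0 buffer with MgCl2, DTT, Tween-20 and 2.5 ug/ml poly(dI-dC); started with 200 nM TAMRA/BHQ-2 forked duplex and 2 mM ATP. Unwinding read as fluorescence (525/598 nm), two reads 2 h apart.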
APEX1 inh: blocks human APE1 abasic DNA cleavage; P27695; recombinant APE1, TAMRA/BHQ-2 abasic DNA cleavage fluorescence; Potency, µM (titrated, usually from 65.8 µM), for the others: at the highest dose activity change, negative = inhibition, actives largely listed as inhibitors; actives 0.35% (n = 350,000);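 also: plate controls were vehicle for no effect and reference inhibitor for full effect; nearly all actives have a fitted effect of over 55% in size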
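0.75 nM APE1 + cpd, 15 min RT; start w/ 50 nM TAMRA/BHQ-2 THF-abasic dsDNA; kinetic fluor 525/598 nm ×3 reads @60 s; Δ(read3−read1); normalized to DMSO and NSC13755 control wells.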
FEN1 inh: inhibitors of human flap endonuclease 1. Recombinant FEN1 flap cleavage, fluorescence, 15 min. P39748. Potency, µM (series often up to 114 µM), for the others: top-dose activity change, negative = inhibition, actives largely listed as inhibitors. AID 588795. actives 0.35% (n = 390,000); also: nearly all actives have a fitted effect of over 65% in size
Target sequence (P39748 whole entry, looked up): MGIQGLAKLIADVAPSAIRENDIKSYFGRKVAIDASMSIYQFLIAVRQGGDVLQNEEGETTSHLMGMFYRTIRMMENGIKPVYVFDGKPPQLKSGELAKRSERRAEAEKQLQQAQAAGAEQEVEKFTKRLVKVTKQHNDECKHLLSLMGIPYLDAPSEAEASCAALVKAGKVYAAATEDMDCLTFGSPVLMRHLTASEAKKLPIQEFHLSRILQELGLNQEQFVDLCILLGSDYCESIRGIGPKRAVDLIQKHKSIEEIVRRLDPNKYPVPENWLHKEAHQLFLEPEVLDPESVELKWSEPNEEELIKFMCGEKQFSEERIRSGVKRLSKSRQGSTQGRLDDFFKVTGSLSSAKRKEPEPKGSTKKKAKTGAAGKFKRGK
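Compounds are tested as a concentration series against 10 nM FEN1; after a 15 min room-temperature preincubation, 50 nM substrate starts cleavage, with plate reads at 0 and 15 min. Normalized responses are fitted by a Hill equation.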
BLM inh: blocks DNA unwinding by human BLM helicase; recombinant BLM DNA unwinding, fluorescence dequenching; Potency, µM (series often up to 56.1 µM), inactives show at the top dose activity change, negative = inhibition, hits mostly inhibitors; actives 0.2% (n = 350,000); AID 2528;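 also: plate controls were vehicle for no effect and no enzyme for full effect; nearly all actives have a fitted effect of over 35% in size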
PGK inhibitor: blocks T. brucei phosphoglycerate kinase; P07378; PGK/GAPDH coupled, Kinase-Glo luminescence, 60 min; Potency, µM (series often up to 57.5 µM), inactives show top-dose activity change, negative = inhibition, hits mostly inhibitors; actives 0.043% (n = 380,000); AID 602233; also: nearly all actives have a fitted effect of over 60% in size
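Luminescent ATP detection (Kinase-Glo Plus) follows a 60-minute room-temperature incubation, with wells lacking PGK as controls. Buffer: 100 mM TEA (pH 7.6), 5 mM MgCl2, 0.01% Tween-20. Coupling enzyme GAPDH (100 nM final) supplies unstable 1,3-BPG in-well.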
Numbers without * were called inactive. The list is not random: actives were taken first. Their share in the collection is about 0.74%. Calls follow the shape of the dose curve; as a rule, active = well fitted curve in the direction sought with a large enough effect; inconclusive = small, poorly fitted or top-dose-only effect, or another doubt; inactive = no such curve, though single readings can be large; an effect the other way counts as inactive or inconclusive. Unless noted, % is scaled to controls: 0 for no effect and ±100 for the full control effect; potency is read from the fitted curve at half-maximal effect.

For O=C1/C(=C\c2ccco2)SC(=S)N1C1CCCCC1 the results were APEX1 inh 1% and BLM inh -6%.
Screening Cc1cc(C=O)c(C)n1-c1cc(C(=O)O)cc(C(=O)O)c1 returned RECQ1 helicase inactive, APEX1 inh 17%, FEN1 inh inconclusive, BLM inh 8% and PGK inhibitor 10µM*.
For Cc1ccc(NC(=O)C2CCCN(C(=O)c3ccc(Cl)cc3)C2)cc1C (stereo not given) the results were RECQ1 helicase inactive, APEX1 inh -3%, FEN1 inh 7%, BLM inh -3% and PGK inhibitor -7%.
`O=C(c1cccs1)N1CCN(Cc2ccccn2)CC1` gave RECQ1 helicase 16%, APEX1 inh -2%, FEN1 inh 0%, BLM inh 4% and PGK inhibitor -6%.
`CCOC(=O)C1=C(C)N=c2s/c(=C/c3ccc(OCC(=O)O)c(OC)c3)c(=O)n2C1c1ccc(Cl)cc1` (stereo not given) gave FEN1 inh 50µM* and PGK inhibitor 14µM*.
Screening Nc1ccc(C(=O)O)cc1S(=O)(=O)O returned RECQ1 helicase inactive, APEX1 inh 5%, FEN1 inh -2%, BLM inh 2% and PGK inhibitor inactive.
For CCN(CC)CCCOc1cc2nc(N3CCCN(C)CC3)nc(NC3CCN(C)CC3)c2cc1OC the results were FEN1 inh 25µM*.
For NNc1ccccc1C(F)(F)F the results were RECQ1 helicase -14%, APEX1 inh 35µM*, FEN1 inh -9%, BLM inh -5% and PGK inhibitor -24%.
`Cc1c(N2C(=O)/C(=C3/C(=O)N(C)c4ccccc43)SC2=S)c(=O)n(-c2ccccc2)n1C` gave RECQ1 helicase 17%, APEX1 inh 4%, FEN1 inh 11%, BLM inh -1% and PGK inhibitor inactive.
For O=C(C[C@@H]1C/C=C\C[C@H](NC(=O)OCC2c3ccccc3-c3ccccc32)C(=O)OC[C@H]2CCCN2C1=O)NCCO the results were APEX1 inh 11µM*, FEN1 inh -1% and PGK inhibitor -1%.
Screening Cc1noc(-c2ccc(NC(C)c3ccccc3)c([N+](=O)[O-])c2)n1 (stereo not given) returned FEN1 inh 4%, BLM inh -3% and PGK inhibitor 1%.
CC(C)Oc1ccc(C(=O)N/N=C/c2ccc(-c3ccc(S(=O)(=O)Nc4ncccn4)cc3)o2)cc1 was read as RECQ1 helicase inconclusive, APEX1 inh 13%, FEN1 inh 79µM*, BLM inh -4% and PGK inhibitor -14%.
O=C1CCN(CCc2ccccc2)CCN1C(CSc1ccc(Br)cc1)c1ccccc1 (stereo not given) was read as RECQ1 helicase inactive, APEX1 inh -2%, FEN1 inh -18% and BLM inh -11%.
Cc1ccccc1-n1c(C)cc(/C=C2/C(=N)N3C(c4ccccc4)=CSC3=NC2=O)c1C was read as RECQ1 helicase -9%, APEX1 inh 3%, FEN1 inh -4%, BLM inh -5% and PGK inhibitor 7%.
`Cc1ccc2nc(NC(=O)C3CCN(C(=O)c4ccc(F)cc4)CC3)sc2c1` gave APEX1 inh 30%, FEN1 inh 4%, BLM inh -5% and PGK inhibitor 0%.
Screening CNc1nc(C(=O)O)nc(N2CCOCC2)n1 returned RECQ1 helicase -2%, APEX1 inh 4%, FEN1 inh 0% and BLM inh -5%.
`CC(C)OC(=O)c1ccc(NCc2cc(O)ccc2O)cc1` gave FEN1 inh 4% and PGK inhibitor -8%.
`Nc1c(/C=C2/C=CC(=O)C(O)=C2)c(=O)nc2sc(CC(=O)N3CCCCC3)nn12` gave APEX1 inh 1.9µM*, FEN1 inh -2%, BLM inh 28µM* and PGK inhibitor inconclusive.
For O=C(O)c1ccccc1Nc1ccc([N+](=O)[O-])cc1C(=O)O the results were RECQ1 helicase -1%, APEX1 inh -2%, FEN1 inh -11%, BLM inh 0% and PGK inhibitor 19%.
For Nc1c(/C=C2/C=CC(=O)C(O)=C2)c(=O)nc2sc(CC(=O)N3CCCC3)nn12 the results were APEX1 inh 11µM*, FEN1 inh inconclusive, BLM inh -19% and PGK inhibitor inconclusive.
`C/C(=N\NC(=O)c1cc(O)cc(O)c1)c1ccc(NC(=O)Cc2ccccc2)cc1` gave APEX1 inh 1.3µM*, FEN1 inh 50µM*, BLM inh -26% and PGK inhibitor 7.9µM*.
Screening Cc1nc(N2CCN(C(=O)c3ccc(Cl)cc3)CC2)c(C#N)c2c1COC(C)(C)C2 returned RECQ1 helicase -2%, APEX1 inh -1%, FEN1 inh -3%, BLM inh -4% and PGK inhibitor -1%.
Cc1ccc(NC(=O)c2ccc([N+](=O)[O-])o2)cc1C was read as RECQ1 helicase 0%, APEX1 inh -4%, FEN1 inh 7%, BLM inh -8% and PGK inhibitor -1%.
Screening Cc1ccccc1N=Cc1cccc(O)c1O returned RECQ1 helicase inconclusive, APEX1 inh inconclusive, FEN1 inh 50µM*, BLM inh -11% and PGK inhibitor -6%.
Screening COc1cc(S(=O)(=O)O)c(C)cc1N=Nc1c(O)ccc2cc(S(=O)(=O)O)ccc12 returned FEN1 inh 35µM*.
For Cc1cc2cc(C(c3nnnn3Cc3ccccc3)N3CCc4ccccc43)c(=O)[nH]c2cc1C (stereo not given) the results were RECQ1 helicase -3%, APEX1 inh -11%, FEN1 inh -1%, BLM inh -7% and PGK inhibitor -8%.
For C#CCOCCOCCOCCNc1nc(N2CCN(C(=O)CCCCCCCCCCNC(=O)[C@H](CCCCN)n3cc(C[C@@H](C)CC)nn3)CC2)nc(N2CCN(C(=O)CCCCCCCCCCNC(=O)[C@H](CCCCN)n3cc(C[C@@H](C)CC)nn3)CC2)n1 the results were FEN1 inh 22µM* and PGK inhibitor -1%.
CN(CC(=O)Nc1ccccc1Br)C(=O)c1ccncc1 was read as APEX1 inh 30%, FEN1 inh 0%, BLM inh -10% and PGK inhibitor -9%.
O=C(Nc1ccc([N+](=O)[O-])cc1)c1ccccc1F was read as RECQ1 helicase -1%, APEX1 inh 5%, FEN1 inh 17%, BLM inh -1% and PGK inhibitor -7%.
